Common to all, as to assay: DAPPL (digital affinity profiling via proximity ligation, sequencing); 10 mM Tris-HCl pH 7.5, 50 mM NaCl, 1 mM DTT, 4% glycerol, room temperature, 30 min; GST-TFs on glutathione beads, 16-mer random dsDNA library, 0.1% formaldehyde crosslink after washing; high values mean tight binding
One assay has as its target T1, FEV (Homo sapiens, UniProt Q99581 1-238).
T1 sequence: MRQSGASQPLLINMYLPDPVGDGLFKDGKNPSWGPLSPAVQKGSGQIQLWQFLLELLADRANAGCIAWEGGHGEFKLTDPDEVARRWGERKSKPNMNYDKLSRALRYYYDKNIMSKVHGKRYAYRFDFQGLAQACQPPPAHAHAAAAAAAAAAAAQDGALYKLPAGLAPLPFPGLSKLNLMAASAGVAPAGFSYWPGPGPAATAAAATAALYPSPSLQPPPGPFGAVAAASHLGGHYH
Conditions: protein: recombinant; tags: N-terminal GST; dsDNA, one strand shown. In short, it runs like this: (§1)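 Human transcription factors fused to GST were expressed in yeast, captured on glutathione beads, given DNA barcodes and pooled with a GST-only negative control. Pools were incubated with 200 nmole of a 16-mer random double-stranded DNA library in Tris/NaCl/DTT/glycerol buffer at room temperature for 30 min. They were then washed, crosslinked with 0.1% formaldehyde, proximity-ligated (BsaI/T4 ligase, 1 h, 37 °C), PCR-amplified and sequenced on an Illumina NextSeq500. Binding signal is each 6-mer's read frequency for a factor divided by its frequency for the GST control.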

A further assay has as its target ETV5 (Homo sapiens, UniProt P41161 1-510). Particulars: protein: recombinant; tags: N-terminal GST; dsDNA, one strand shown. In short, it runs like this: as §1
The next assay has as its target HSF1 (Homo sapiens, UniProt Q00613 1-529). Particulars: protein: recombinant; tags: N-terminal GST; chain copies: 3; dsDNA, one strand shown. In short, it runs like this: as §1
In the next assay the target is T2, SPIC (Homo sapiens, UniProt Q8N5J4 1-248).
T2 sequence: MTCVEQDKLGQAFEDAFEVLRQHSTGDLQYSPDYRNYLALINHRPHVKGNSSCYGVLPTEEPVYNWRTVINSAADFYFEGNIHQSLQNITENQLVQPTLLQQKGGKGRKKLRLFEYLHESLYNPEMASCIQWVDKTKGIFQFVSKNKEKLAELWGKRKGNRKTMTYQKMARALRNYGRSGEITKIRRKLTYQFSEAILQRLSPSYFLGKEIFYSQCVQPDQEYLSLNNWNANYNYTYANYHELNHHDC
Particulars: protein: recombinant; tags: N-terminal GST; dsDNA, one strand shown. In short, it runs like this:
as §1

Another assay addresses ELF4 (Homo sapiens, UniProt Q99607 1-663). Conditions: protein: recombinant; tags: N-terminal GST; dsDNA, one strand shown. In short, it runs like this:
as §1

A further assay has as its target T3, ELK4 (Homo sapiens, UniProt P28324-2 1-405).
T3 sequence: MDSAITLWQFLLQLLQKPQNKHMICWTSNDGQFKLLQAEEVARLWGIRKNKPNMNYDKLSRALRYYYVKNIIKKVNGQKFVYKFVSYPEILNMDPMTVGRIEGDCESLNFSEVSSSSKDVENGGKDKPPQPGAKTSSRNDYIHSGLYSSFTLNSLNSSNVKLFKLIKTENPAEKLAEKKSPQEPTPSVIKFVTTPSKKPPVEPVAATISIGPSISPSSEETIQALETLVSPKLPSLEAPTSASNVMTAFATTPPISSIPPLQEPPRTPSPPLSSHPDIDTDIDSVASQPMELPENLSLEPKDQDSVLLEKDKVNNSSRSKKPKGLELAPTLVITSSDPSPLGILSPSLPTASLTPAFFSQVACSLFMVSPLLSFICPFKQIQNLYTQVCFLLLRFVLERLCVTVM
Particulars: protein: recombinant; tags: N-terminal GST; dsDNA, one strand shown. In short, it runs like this: as §1

A further assay has as its target T4, ETV2 (Homo sapiens, UniProt O00321 1-342).
T4 sequence: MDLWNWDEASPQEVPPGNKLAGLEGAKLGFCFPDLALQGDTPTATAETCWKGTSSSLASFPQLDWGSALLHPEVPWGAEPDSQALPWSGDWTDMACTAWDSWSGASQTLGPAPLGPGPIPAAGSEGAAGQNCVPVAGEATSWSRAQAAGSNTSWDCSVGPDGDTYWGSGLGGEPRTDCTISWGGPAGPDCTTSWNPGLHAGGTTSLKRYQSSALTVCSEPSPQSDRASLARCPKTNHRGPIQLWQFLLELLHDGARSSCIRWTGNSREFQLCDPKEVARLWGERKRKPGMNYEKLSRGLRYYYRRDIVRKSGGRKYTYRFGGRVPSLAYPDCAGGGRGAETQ
Particulars: protein: recombinant; tags: N-terminal GST; dsDNA, one strand shown. In short, it runs like this:
as §1

Another assay has as its target T5, ELF3 (Homo sapiens, UniProt P78545 1-371).
T5 sequence: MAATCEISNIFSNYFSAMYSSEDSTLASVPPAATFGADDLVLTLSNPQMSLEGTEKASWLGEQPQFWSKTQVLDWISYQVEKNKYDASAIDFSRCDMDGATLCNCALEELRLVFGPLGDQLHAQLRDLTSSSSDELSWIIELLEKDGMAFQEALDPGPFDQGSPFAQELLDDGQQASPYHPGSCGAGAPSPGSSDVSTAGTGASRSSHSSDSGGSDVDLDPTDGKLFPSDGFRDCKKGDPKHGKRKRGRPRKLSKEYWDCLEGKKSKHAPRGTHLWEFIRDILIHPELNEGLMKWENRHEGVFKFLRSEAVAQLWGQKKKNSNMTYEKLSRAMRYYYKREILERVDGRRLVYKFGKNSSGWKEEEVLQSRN
Particulars: protein: recombinant; tags: N-terminal GST; dsDNA, one strand shown. The procedure, abridged:
as §1

For a further assay, the target named is ETV1 (Homo sapiens, UniProt P50549 1-477). Conditions: protein: recombinant; tags: N-terminal GST; dsDNA, one strand shown. In short, it runs like this:
as §1

Sequence of ETV1 (P50549 whole entry): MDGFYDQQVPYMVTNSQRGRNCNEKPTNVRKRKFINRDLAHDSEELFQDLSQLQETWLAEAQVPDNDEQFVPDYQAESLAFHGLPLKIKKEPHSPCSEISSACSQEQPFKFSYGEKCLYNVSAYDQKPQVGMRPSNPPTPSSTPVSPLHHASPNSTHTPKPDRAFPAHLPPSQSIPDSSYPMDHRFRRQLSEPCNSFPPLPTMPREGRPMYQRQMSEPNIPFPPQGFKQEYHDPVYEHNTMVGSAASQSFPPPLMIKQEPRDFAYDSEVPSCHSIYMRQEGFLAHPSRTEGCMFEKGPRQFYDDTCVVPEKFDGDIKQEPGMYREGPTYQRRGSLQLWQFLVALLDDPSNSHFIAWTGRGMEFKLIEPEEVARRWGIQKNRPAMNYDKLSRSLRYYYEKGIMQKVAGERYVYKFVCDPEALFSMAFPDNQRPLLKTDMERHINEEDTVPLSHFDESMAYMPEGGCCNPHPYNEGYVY
Sequence of ELF4 (Q99607 whole entry): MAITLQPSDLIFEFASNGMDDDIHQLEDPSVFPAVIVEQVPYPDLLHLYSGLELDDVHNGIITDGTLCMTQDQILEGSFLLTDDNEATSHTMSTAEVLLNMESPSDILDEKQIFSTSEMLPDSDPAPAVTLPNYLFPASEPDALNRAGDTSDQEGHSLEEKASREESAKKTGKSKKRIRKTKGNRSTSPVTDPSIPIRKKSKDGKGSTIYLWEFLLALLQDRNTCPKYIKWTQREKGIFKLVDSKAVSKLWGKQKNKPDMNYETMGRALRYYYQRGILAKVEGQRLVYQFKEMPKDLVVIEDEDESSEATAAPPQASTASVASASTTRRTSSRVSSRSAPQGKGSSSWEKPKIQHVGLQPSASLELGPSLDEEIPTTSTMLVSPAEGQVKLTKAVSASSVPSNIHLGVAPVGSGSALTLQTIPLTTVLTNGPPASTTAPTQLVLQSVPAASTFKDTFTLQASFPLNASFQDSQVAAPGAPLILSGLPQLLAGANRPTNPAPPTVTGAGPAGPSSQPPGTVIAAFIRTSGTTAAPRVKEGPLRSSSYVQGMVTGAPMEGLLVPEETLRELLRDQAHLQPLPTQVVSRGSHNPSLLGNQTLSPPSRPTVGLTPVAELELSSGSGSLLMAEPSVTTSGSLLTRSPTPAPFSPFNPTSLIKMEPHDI
Sequence of ETV5 (P41161 whole entry): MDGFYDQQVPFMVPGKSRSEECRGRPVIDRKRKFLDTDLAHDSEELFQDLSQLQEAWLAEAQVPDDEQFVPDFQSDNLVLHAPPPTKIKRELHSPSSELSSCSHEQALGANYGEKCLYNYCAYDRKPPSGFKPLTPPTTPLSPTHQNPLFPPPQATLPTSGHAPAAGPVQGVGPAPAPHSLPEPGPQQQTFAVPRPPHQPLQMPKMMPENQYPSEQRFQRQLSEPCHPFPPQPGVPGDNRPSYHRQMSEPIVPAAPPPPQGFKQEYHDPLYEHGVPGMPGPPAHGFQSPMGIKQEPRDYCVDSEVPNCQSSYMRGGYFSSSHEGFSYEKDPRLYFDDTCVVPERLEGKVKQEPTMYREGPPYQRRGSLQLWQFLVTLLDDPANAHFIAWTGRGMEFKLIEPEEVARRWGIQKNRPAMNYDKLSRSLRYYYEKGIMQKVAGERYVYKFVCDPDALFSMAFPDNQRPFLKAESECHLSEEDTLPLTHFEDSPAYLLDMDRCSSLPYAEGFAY
Sequence of HSF1 (Q00613 whole entry): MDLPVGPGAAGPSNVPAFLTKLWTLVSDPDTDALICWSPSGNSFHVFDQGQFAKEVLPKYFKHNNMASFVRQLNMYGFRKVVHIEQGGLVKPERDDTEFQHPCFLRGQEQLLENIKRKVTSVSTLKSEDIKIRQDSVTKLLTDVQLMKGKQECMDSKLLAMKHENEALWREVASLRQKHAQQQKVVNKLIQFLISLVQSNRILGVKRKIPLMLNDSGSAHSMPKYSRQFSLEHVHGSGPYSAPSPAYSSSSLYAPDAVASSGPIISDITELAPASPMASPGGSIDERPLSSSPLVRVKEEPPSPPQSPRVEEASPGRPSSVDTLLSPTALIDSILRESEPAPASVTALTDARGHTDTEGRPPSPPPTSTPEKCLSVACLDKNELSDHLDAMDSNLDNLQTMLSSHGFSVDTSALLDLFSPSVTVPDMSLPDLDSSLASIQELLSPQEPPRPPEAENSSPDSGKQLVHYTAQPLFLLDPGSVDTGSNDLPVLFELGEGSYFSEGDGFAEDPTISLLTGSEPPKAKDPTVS

As for ACGAAC, the binding signal with FEV is 1.15 fold enrichment (6-mer frequency, TF over GST control); with ETV5, 1.22 fold enrichment (6-mer frequency, TF over GST control); with HSF1, 1.19 fold enrichment (6-mer frequency, TF over GST control); with SPIC it was 1.07 fold enrichment (6-mer frequency, TF over GST control); with ELF4, 1.22 fold enrichment (6-mer frequency, TF over GST control); in the assay with ELK4, 1.18 fold enrichment (6-mer frequency, TF over GST control). Also, the binding signal with ETV2 was 1.18 fold enrichment (6-mer frequency, TF over GST control); in the assay with ELF3, 1.22 fold enrichment (6-mer frequency, TF over GST control); with ETV1, 1.09 fold enrichment (6-mer frequency, TF over GST control).
GCAACT: the binding signal in the assay with FEV was 1.27 fold enrichment (6-mer frequency, TF over GST control); with ETV5 it was 1.2 fold enrichment (6-mer frequency, TF over GST control); with HSF1, 1.05 fold enrichment (6-mer frequency, TF over GST control); with SPIC, 1.3 fold enrichment (6-mer frequency, TF over GST control); with ELF4, 1.2 fold enrichment (6-mer frequency, TF over GST control); in the assay with ELK4, 1.2 fold enrichment (6-mer frequency, TF over GST control). In addition, the binding signal with ETV2 was 1.04 fold enrichment (6-mer frequency, TF over GST control); in the assay with ELF3, 1.12 fold enrichment (6-mer frequency, TF over GST control); with ETV1, 1.25 fold enrichment (6-mer frequency, TF over GST control).
With TGAATG, the binding signal was 1.19 fold enrichment (6-mer frequency, TF over GST control) with FEV; 1.1 fold enrichment (6-mer frequency, TF over GST control) with ETV5; 1.15 fold enrichment (6-mer frequency, TF over GST control) with HSF1; 1.03 fold enrichment (6-mer frequency, TF over GST control) in the assay with SPIC; 1.16 fold enrichment (6-mer frequency, TF over GST control) with ELF4; 1.2 fold enrichment (6-mer frequency, TF over GST control) with ELK4. For the same sequence, the binding signal with ETV2 is 1.37 fold enrichment (6-mer frequency, TF over GST control); in the assay with ELF3, 1.08 fold enrichment (6-mer frequency, TF over GST control); with ETV1, 1.14 fold enrichment (6-mer frequency, TF over GST control).
On to ATGTGC, for which the binding signal in the assay with FEV was 1.16 fold enrichment (6-mer frequency, TF over GST control); with ETV5 it was 1.16 fold enrichment (6-mer frequency, TF over GST control); with HSF1 it was 1.02 fold enrichment (6-mer frequency, TF over GST control); in the assay with SPIC, 1.17 fold enrichment (6-mer frequency, TF over GST control); with ELF4 it was 1.17 fold enrichment (6-mer frequency, TF over GST control); in the assay with ELK4, 1.21 fold enrichment (6-mer frequency, TF over GST control). The binding signal with ETV2 was 1.11 fold enrichment (6-mer frequency, TF over GST control); with ELF3 it was 1.1 fold enrichment (6-mer frequency, TF over GST control); with ETV1 it was 1.05 fold enrichment (6-mer frequency, TF over GST control).
On to CACTCC, for which the binding signal is 1.28 fold enrichment (6-mer frequency, TF over GST control) with FEV; 1.27 fold enrichment (6-mer frequency, TF over GST control) in the assay with ETV5; 1.05 fold enrichment (6-mer frequency, TF over GST control) with HSF1; 1.28 fold enrichment (6-mer frequency, TF over GST control) with SPIC; 1.34 fold enrichment (6-mer frequency, TF over GST control) with ELF4; 1.35 fold enrichment (6-mer frequency, TF over GST control) in the assay with ELK4. The binding signal is 1.17 fold enrichment (6-mer frequency, TF over GST control) in the assay with ETV2; 1.23 fold enrichment (6-mer frequency, TF over GST control) in the assay with ELF3; 1.27 fold enrichment (6-mer frequency, TF over GST control) with ETV1.
Consider TCGTAC, for which the binding signal is 1.13 fold enrichment (6-mer frequency, TF over GST control) with FEV; 1.13 fold enrichment (6-mer frequency, TF over GST control) in the assay with ETV5; 1.06 fold enrichment (6-mer frequency, TF over GST control) with HSF1; 1.09 fold enrichment (6-mer frequency, TF over GST control) with SPIC; 1.14 fold enrichment (6-mer frequency, TF over GST control) with ELF4; 1.03 fold enrichment (6-mer frequency, TF over GST control) with ELK4. Also, the binding signal with ETV2 was 1.22 fold enrichment (6-mer frequency, TF over GST control); with ELF3 it was 1.22 fold enrichment (6-mer frequency, TF over GST control); with ETV1, 1.18 fold enrichment (6-mer frequency, TF over GST control).
CAATTG: the binding signal is 1.18 fold enrichment (6-mer frequency, TF over GST control) in the assay with FEV; 1.2 fold enrichment (6-mer frequency, TF over GST control) with ETV5; 1.04 fold enrichment (6-mer frequency, TF over GST control) in the assay with HSF1; 1.28 fold enrichment (6-mer frequency, TF over GST control) in the assay with SPIC; 1.27 fold enrichment (6-mer frequency, TF over GST control) with ELF4; 1.04 fold enrichment (6-mer frequency, TF over GST control) in the assay with ELK4. Moreover, the binding signal with ETV2 was 1.16 fold enrichment (6-mer frequency, TF over GST control); in the assay with ELF3, 1.32 fold enrichment (6-mer frequency, TF over GST control); in the assay with ETV1, 1.17 fold enrichment (6-mer frequency, TF over GST control).

Source of the values: article PMC7862700, “An all-to-all approach to the identification of sequence-specific readers for epigenetic DNA modifications on cytosine”.
